# Data from PubChem BioAssay.
# Active and inactive are the calls of the source.
# Target: Torsin-1A-interacting protein 2 (Homo sapiens) (UniProt Q8NFQ8)
# Assay: LULL1 binders on small-molecule microarray, primary screen, cell lysate, human LULL1 lysate, 635/667 nm fluorescence (AID 1092);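 further: probe is lysate of COS7 cells overexpressing human LULL1; score merges per-feature 667 nm fluorescence with signal-to-noise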
# Conditions: hLULL1 lysate binding, 635 nm fluorescence, higher = more signal
# Torsin-1A-interacting protein 2 (Homo sapiens), sequence (Q8NFQ8 whole entry, looked up): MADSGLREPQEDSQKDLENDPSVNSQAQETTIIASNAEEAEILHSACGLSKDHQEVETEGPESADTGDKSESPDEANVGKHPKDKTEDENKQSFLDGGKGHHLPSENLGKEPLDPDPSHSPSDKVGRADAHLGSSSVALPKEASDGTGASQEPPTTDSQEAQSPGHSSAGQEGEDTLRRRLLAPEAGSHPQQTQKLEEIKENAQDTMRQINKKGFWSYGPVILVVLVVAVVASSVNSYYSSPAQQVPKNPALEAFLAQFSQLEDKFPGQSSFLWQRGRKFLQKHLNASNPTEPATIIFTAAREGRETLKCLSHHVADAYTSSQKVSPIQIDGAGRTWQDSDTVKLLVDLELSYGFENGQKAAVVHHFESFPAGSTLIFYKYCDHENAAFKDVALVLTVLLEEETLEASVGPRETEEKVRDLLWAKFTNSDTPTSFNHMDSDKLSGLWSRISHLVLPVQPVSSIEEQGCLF
row,Structure (SMILES),composite z-score
1,CC(C)C(=C=CC[C@@H](O)c1ccccc1OCCO)C[C@@H](O)c1cc(Cl)cc(Cl)c1O,2.7
2,COc1ccc(C#Cc2ccc3c(c2)[C@]2(C(=O)N3)[C@H](C(=O)Nc3nc4ccccc4s3)[C@H]3C(=O)O[C@H](c4ccccc4)[C@H](c4ccccc4)N3[C@@H]2c2ccc(OCCO)cc2)cc1,2.7
3,CC(=O)n1cc(C(O)C2C=CC3C(=O)N(c4ccccc4)C(=O)C3N2Nc2ccccc2F)c2ccccc21 (stereo unspecified),2.51
4,COCCOC(=O)N1C(=O)[C@@]2(c3cc(C#CC4(O)CCCCCC4)ccc31)[C@H](c1ccc(OCCO)cc1)N1[C@H](c3ccccc3)[C@H](c3ccccc3)OC(=O)[C@H]1[C@@H]2C(N)=O,1.67
5,COc1cc2c(cc1O)C(c1ccc(CN3CCCC3)cc1)N(Cc1ccc([N+](=O)[O-])o1)CC2 (stereo unspecified),1.65
6,COc1ccc(CCNC(=O)[C@@]2(C)c3ccccc3C(=O)N(Cc3cc(C(F)(F)F)cc(C(F)(F)F)c3)[C@H]2c2ccc(CO)cc2)cc1,1.7

# System: not listed separately
# Assay: E. coli growth modulation, two-sided OD650, primary screen, E. coli filamentation project, strain DRC41, 24 h (AID 1093);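 further: MC1000 strain lacking acrAB efflux and sulA so SOS filamentation is blocked; test concentration not given here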
# Conditions: OD650, 24 h, higher = more signal, called active from +8 up or from −8 down
row,Structure (SMILES),z-score
1,O=C1C2C=CC(C(O)c3ccc([N+](=O)[O-])cc3)N(Nc3ccccc3)C2C(=O)N1c1ccccc1 (stereo unspecified),-0.8 (inactive)
2,CC(=O)NCCCC[C@@H]1NC(=O)[C@H]2C[C@@H](C(=O)NCCCCCC[N+](C)(C)C)[C@@H](c3ccc(O)cc3)N2C1=O,0.478 (inactive)
3,CCCC[C@H]1OB(O)C[C@H]2C1=C(COC)C[C@H]1C(=O)C=CC(=O)[C@H]12,0.898 (inactive)
4,C[C@@H](OCc1ccccc1)C1NC(=O)[C@@]23C(=O)N[C@@H](Cc4ccccc4)C2[C@H](C)[C@@]2(C)O[C@H]2C3/C=C/C/C=C\CNC(=O)[C@H](Cc2ccccc2)NC1=O (stereo partly specified),1.29 (inactive)
5,C=CCC(OC(C)=O)[C@@H]1[C@@H](N(Cc2ccc(-c3cccc(C(F)(F)F)c3)o2)C(=O)c2cccc3ccccc23)c2cc(OCCCO)ccc2N1C(=O)c1ccc2ccccc2c1 (stereo partly specified),0.0268 (inactive)
6,COCCn1c(C(=O)N2CCCC2)cc2c1C[C@H]1CN(C(=O)c3ccccc3)[C@@](Cc3ccccc3)(C(=O)OC)[C@@H]21,0.0508 (inactive)
7,C=CC[C@@]12N=C(c3ccc(OCCCO)cc3)O[C@@H]1c1ccccc1N(Cc1ccccc1)C2=O,1.12 (inactive)
8,C[C@]1(C(=O)NCC(F)(F)F)c2ccccc2C(=O)N(Cc2ccc(OC(F)(F)F)cc2)[C@H]1c1ccc(CO)cc1,-0.975 (inactive)
9,O=C1N(CCS(=O)(=O)c2ccccc2)c2ccccc2[C@@H]2OC(c3ccc(OCCCO)cc3)=N[C@]12CCS(=O)(=O)c1ccccc1,0.678 (inactive)
10,CN(C)CCCC[C@@H]1NC(=O)[C@@H]2C[C@H](C(=O)NCCCCCCNC(=O)CS)[C@H](c3cccc(OCCO)c3)N2C1=O,-0.142 (inactive)
11,[N-]=[N+]=Nc1ccccc1[C@@H]1OC(c2ccc(OCCCO)cc2)=N[C@]1(Cc1ccccc1)C(N)=O,1.74 (inactive)
12,C=CC[C@]1(C(=O)N(C)C)COC(c2ccc(OCCCO)cc2)=N1,-1.46 (inactive)
13,O=C1O[C@@H](c2ccccc2)[C@@H](c2ccccc2)N2[C@@H](c3ccc(O)cc3)[C@]3(C(=O)Nc4ccc(C#CC5=CCCCC5)cc43)[C@@H](C(=O)N3CCCCCCC3)[C@H]12,1.09 (inactive)
14,CCCCC(=C=CC[C@@H](O)c1cccc(OCCO)c1)C[C@@H](O)COCc1ccccc1,1.84 (inactive)
15,[N-]=[N+]=NCc1ccccc1C[C@]1(C(=O)O)COC(c2ccc(OCCCO)cc2)=N1,0.398 (inactive)
16,COC(=O)[C@]1(CO)N=C(c2ccc(OCCCO)cc2)O[C@@H]1c1ccccc1CN=[N+]=[N-],0.628 (inactive)
17,COc1ccc(NN2C(C(O)c3cc(C(F)(F)F)cc(C(F)(F)F)c3)C=CC3C(=O)N(C4CCCCC4)C(=O)C32)cc1 (stereo unspecified),-0.804 (inactive)
18,CN(C)CCCC[C@@H]1NC(=O)[C@H]2C[C@@H](C(=O)NCc3ccc(F)cc3)[C@@H](c3ccc(O)cc3)N2C1=O,0.539 (inactive)

row,Structure (SMILES),z-score
1,CCCC=C(CCC)[C@@H](NC(=O)c1ccccc1)c1ccc(C(=O)OC)cc1,0.689 (inactive)
2,C=CCC(OC(C)=O)[C@@H]1[C@@H](N(Cc2cccc3ccccc23)C(=O)c2cccc3ccccc23)c2cc(OCCCO)ccc2N1C(=O)Cc1ccc2ccccc2c1 (stereo partly specified),-0.225 (inactive)
3,C=C(COC)/C(=C/C[C@@H](OC(C)=O)c1ccccc1OCCO)c1cc(C(=O)OC)ccc1OC,0.174 (inactive)
4,CO[C@H]1O[C@H](CO)[C@@H](OC(=O)Nc2ccc(C(F)(F)F)cc2)[C@H](OC(=O)Nc2ccccc2-c2ccccc2)[C@@H]1OC(=O)Nc1ccccc1-c1ccccc1,0.193 (inactive)
5,CCOC(=O)C[C@H]1[C@H](OC(=O)c2ccc(-c3ccccc3)cc2)[C@@H](NC(=O)CC(C)C)c2cc(OCCCO)ccc2N1C(=O)Cc1ccc(OC)cc1,-1.1 (inactive)
6,CCOC(=O)C[C@H]1[C@H](OC(=O)c2cc3ccccc3oc2=O)[C@@H](NC(=O)C2CCCCC2)c2cc(OCCCO)ccc2N1C(=O)Cc1ccc(OC)cc1,-0.723 (inactive)
7,N#Cc1ccc(C(O)C2C=CC3C(=O)NC(=O)C3N2Nc2ccccn2)cc1 (stereo unspecified),-0.195 (inactive)
8,O=C1C2C=CC(C(O)c3cccs3)N(Nc3ccccc3)C2C(=O)N1c1ccccc1 (stereo unspecified),0.0249 (inactive)
9,COC(=O)[C@@]1(Cc2ccc(OC)cc2)[C@H]2c3cc(C(=O)N4CCCC4)n(CCc4ccc(OC)c(Br)c4)c3C[C@H]2CN1C(=O)c1ccccc1,0.615 (inactive)
10,CO[C@H]1O[C@H](CO)[C@@H](OC(=O)Nc2ccc(C(F)(F)F)cc2)[C@H](OC(=O)Nc2ccccc2-c2ccccc2)[C@H]1OC(=O)Nc1ccccc1-c1ccccc1,0.0918 (inactive)
11,CCOC(=O)C1=C(C(=O)OCC)N(S(=O)(=O)CC[Si](C)(C)C)[C@H](c2ccccc2)CC1,-0.219 (inactive)
12,CC(C)C(=C=CC[C@@H](O)c1ccccc1OCCO)C[C@@H](O)c1cc(Cl)cc(Cl)c1O,-0.101 (inactive)
13,COc1ccc(C#Cc2ccc3c(c2)[C@]2(C(=O)N3)[C@H](C(=O)Nc3nc4ccccc4s3)[C@H]3C(=O)O[C@H](c4ccccc4)[C@H](c4ccccc4)N3[C@@H]2c2ccc(OCCO)cc2)cc1,0.361 (inactive)
14,CC(=O)n1cc(C(O)C2C=CC3C(=O)N(c4ccccc4)C(=O)C3N2Nc2ccccc2F)c2ccccc21 (stereo unspecified),1.01 (inactive)
15,COCCOC(=O)N1C(=O)[C@@]2(c3cc(C#CC4(O)CCCCCC4)ccc31)[C@H](c1ccc(OCCO)cc1)N1[C@H](c3ccccc3)[C@H](c3ccccc3)OC(=O)[C@H]1[C@@H]2C(N)=O,0.257 (inactive)
16,COc1cc2c(cc1O)C(c1ccc(CN3CCCC3)cc1)N(Cc1ccc([N+](=O)[O-])o1)CC2 (stereo unspecified),0.098 (inactive)
17,COc1ccc(CCNC(=O)[C@@]2(C)c3ccccc3C(=O)N(Cc3cc(C(F)(F)F)cc(C(F)(F)F)c3)[C@H]2c2ccc(CO)cc2)cc1,1.02 (inactive)
